Data on nine compounds can be found in PubChem BioAssay (NCI).

Compounds without any hit were thinned out: in the full panel of roughly 83,000, 20% have a hit.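 Percent growth is the endpoint: 0 to 100 indicates growth inhibition (40 means 60% inhibition), 0 means no net growth, and negative values indicate cell death.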 A number with no mark means an inactive call. Calls of active or inactive are those of the source. How the source made its calls: active means growth percent below 10; inactive means the rest.

The test system of the experiment is HL-60(TB) leukemia. Put plainly: NCI-60 one-dose screen, 48 h (100 = growth as untreated, 0 = no growth, -100 = all killed). The note with it: 10 µM unless noted.
Turning to `Cc1ccc(OCCCCCCNCCO)c(C)c1`, the growth is -3.98% (active).
With `Cc1ccc(C(=O)c2ccc(CC(=O)NN3C(=O)c4ccccc4C3=O)n2C)cc1`, the growth is 100%.
On to `Cc1c2cnccc2c(C)c2c1c1cc(C3OCCCO3)ccc1n2C`, for which the growth was -4.04% (active).
The result for `N/C(=N\c1nc2ccccc2[nH]1)NC(=O)Cc1cccc2ccccc12` reads 82.4%.
The result for `CCCNC(=O)Oc1ccc(/C(=C(/CC)Cc2ccccc2)c2ccc(OCCN(CC)CC)cc2)cc1` reads 53.3%; that for `O=[N+]([O-])c1cc2c(cc1Br)-c1ccccc1C2`, 104%.
Consider `Nc1n[nH]c2cc(F)c([C@@H]3Nc4ccc5[nH]ncc5c4[C@H]4C5CCC(C5)[C@@H]34)cc12` (some centres undefined), for which the growth was -22.4% (active).
Consider `CNCCCn1c2c(c3ccc(Cl)cc3c1=O)C(=O)c1cc(OC)cnc1-2`, for which the growth was -26.3% (active).
With `C/C=C/C=N/NC(=S)Nc1ccccc1`, the growth is 81.7%.
